Data taken from PubChem BioAssay (Tox21).
Results filed as inconclusive are left out. The source made the active and inactive calls. Calls follow the shape of the dose curve; as a rule, active = well fitted activation curve with a large enough effect in the signal ratio in the repeat runs, with a control signal flat (not every such curve was filed as active); inconclusive = weak or mixed curves; inactive = flat fitted curve, though single readings scatter; the % refers to the signal ratio.
% is scaled to controls: 0 for no effect and ±100 for the full control effect.

Test: qHTS assay for small molecule activators of the heat shock response signaling pathway (AID 743210)
Conditions: HeLa HSE-bla reporter, beta-lactamase ratio, 5 h; series mostly up to 62.6 µM; activation: at the top concentration
Source text: U.S. Tox21 Program National Center for Advancing Translational Sciences [NCATS] NIH Chemical Genomics Center [NCGC] U.S. Environmental Protection Agency [EPA] National Institutes of Environmental Health Sciences [NIEHS] National Toxicology Program [NTP] U.S. Food and Drug Administration [FDA] Tox21 Assay Overview: Various chemicals, environmental and physiological stress conditions may lead to the activation of heat shock response/ unfolded protein response (HSR/UPR). There are three heat shock transcription factors (HSFs) (HSF-1, -2, and -4) mediating transcriptional regulation of the human HSR. To identify the compounds that activate HSR signaling, HSE-bla HeLa cell line (Invitrogen, Carlsbad, CA, USA) containing a beta-lactamase reporter gene under the control of the heat shock response elements was used to screen the Tox21 10K compound library.
Tox21 Assay Protocol Summary: The CellSensor HSE-bla HeLa cells (Invitrogen, Carlsbad, CA, USA) were dispensed at 1500 cells/6uL/well into 1536-well black wall/clear bottom plates using a Multidrop combi (Thermo Fisher Scientific, Waltham, MA) dispenser. After the assay plates were incubated at 37 C and 5% CO2 overnight, 23 nL of compounds dissolved in DMSO, positive controls or DMSO only was transferred to the assay plate by a Pintool station (Kalypsys, San Diego, CA). The plates were incubated at 37 C for 5 h. After 1 uL of LiveBLAzerTM B/G FRET substrate was added using a Flying Reagent Dispenser (Beckman Coulter, Indianapolis, IN, USA), the plates were incubated at room temperature for 2.5 h, and fluorescence intensity was measured by an Envision plate reader (PerkinElmer, Shelton, CT).
In the case of `O=C(CCCN1CCC(n2c(=O)[nH]c3ccccc32)CC1)c1ccc(F)cc1`, the “activation” value is reported as 0.1% (inactive).
For `CC1=C(C(=O)O)N2C(=O)[C@@H](N)[C@H]2SC1`, the “activation” value was 1.17% [at 29.1 µM] (inactive).
With `CCCSP(=S)(OCC)Oc1ccc(Cl)cc1Cl` (stereo not given) the “activation” value was -0.761% (inactive).
In the case of `CC(Oc1ccc(Oc2ncc(C(F)(F)F)cc2Cl)cc1)C(=O)O` (stereo not given), the “activation” value is reported as -0.4% (inactive).
For `COC(=O)COc1ccc(Cl)cc1Cl`, the “activation” value was 1.34% (inactive).
For `C1CCC(C2CCCCC2)CC1`, the “activation” value was -1.22% (inactive).
In the case of `OCCSCSCCO`, the “activation” value is reported as -0.0286% (inactive).
In the case of `O=C(Oc1ccc(Br)cc1)N1CCN2CCC1CC2`, the “activation” value is reported as -0.689% (inactive).
With `O=[N+]([O-])c1cccc(O)c1` the “activation” value was -0.273% [at 81.1 µM] (inactive).
With `CCS(=O)(=O)CCSP(=O)(OC)OC` the “activation” value was -0.0286% (inactive).
In the case of `O=C(O)c1cccc(Cl)c1`, the “activation” value is reported as 1.02% (inactive).
In the case of `CC1CN1P(=O)(N1CC1C)N1CC1C` (stereo not given), the “activation” value is reported as -0.483% (inactive).
In the case of `CC(C1CC1)C(O)(Cn1cncn1)c1ccc(Cl)cc1` (stereo not given), the “activation” value is reported as 0.689% (inactive).
For `CCOP(=O)(N=C1SCCS1)OCC`, the “activation” value was 0.257% (inactive).
With `CCCCCCI` the “activation” value was 0.102% (inactive).
For `O=C(CCN1CC1)OCC(CO)(COC(=O)CCN1CC1)COC(=O)CCN1CC1`, the “activation” value was -0.135% (inactive).
For `CCc1cc2c(s1)-n1c(C)nnc1CN=C2c1ccccc1Cl`, the “activation” value was -1.67% (inactive).
With `CCOC(=O)N(C)C(=O)CSP(=S)(OCC)OCC` the “activation” value was 2.26% (inactive).
For `N#Cc1c(Cl)cccc1Cl`, the “activation” value was 0.505% (inactive).
In the case of `N#CC(Cl)(Cl)Cl`, the “activation” value is reported as 0.199% (inactive).
In the case of `C[N+](=O)[O-]`, the “activation” value is reported as 0.174% (inactive).
For `CCCCC(=O)Cl`, the “activation” value was -1.65% [at 81.1 µM] (inactive).
For `Clc1ccccc1N1CCNCC1`, the “activation” value was 2.1% (inactive).
With `CCN(CC)C(=O)[C@@H]1C=C2c3cccc4[nH]cc(c34)C[C@H]2N(C)C1` the “activation” value was 0.356% [at 232 µM] (inactive).
In the case of `CCCSC(=O)N(CCC)CCC`, the “activation” value is reported as 0.469% (inactive).
In the case of `CCC#N`, the “activation” value is reported as -1.12% [at 81.1 µM] (inactive).
In the case of `C=C(C)CN(CC)c1c([N+](=O)[O-])cc(C(F)(F)F)cc1[N+](=O)[O-]`, the “activation” value is reported as -1.82% (inactive).
With `Cc1cc(C)c(C(=O)P(=O)(C(=O)c2c(C)cc(C)cc2C)c2ccccc2)c(C)c1` the “activation” value was 0.0227% (inactive).
With `O=C(Nc1ccccc1)N(Cc1ccc(Cl)cc1)C1CCCC1` the “activation” value was 1.69% (inactive).
With `O=C(Cc1ccccc1)OCc1ccccc1` the “activation” value was 0.7% [at 81.1 µM] (inactive).
In the case of `Nc1cnn(-c2ccccc2)c(=O)c1Cl`, the “activation” value is reported as -1.77% (inactive).
With `Cc1ncc2n1-c1ccc(Cl)cc1C(c1ccccc1F)=NC2` the “activation” value was -0.379% (inactive).
For `CCCCCCBr`, the “activation” value was 0.222% [at 81.1 µM] (inactive).
With `C(CCOCC1CO1)COCC1CO1` (stereo not given) the “activation” value was -0.156% (inactive).
In the case of `[As]#[In]`, the “activation” value is reported as -1.22% (inactive).
For `[O]=[Cd]`, the “activation” value was 0.514% (inactive).
In the case of `Nc1n[nH]c(N)n1`, the “activation” value is reported as 0.415% [at 81.1 µM] (inactive).
In the case of `N#CCCC#N`, the “activation” value is reported as -0.381% (inactive).
For `Cc1cnc[nH]1`, the “activation” value was -0.195% (inactive).
For `CCC1(c2ccccc2)C(=O)NC(=O)NC1=O`, the “activation” value was -1.33% [at 81.1 µM] (inactive).
